Measured values taken from the supplement of paper PMC11732987, “Enantioselective OTUD7B fragment discovery through chemoproteomics screening and high-throughput optimisation” (Communications Chemistry, 2025).

Assays:
Experiment in all cases: log2 ratio of Biotin-Ahx-Ub-VS probe labelling (fragment/DMSO); higher = less target engagement (more negative = stronger competition), active = hit call of the paper (q ≤ 0.05, log2 ratio ≤ -1)
Conditions in all cases: compound concentration: 200 uM; treatment time: 3 h
ALG13 = target: T1, ALG13 (UniProt Q9NP73)
T1 sequence (whole entry): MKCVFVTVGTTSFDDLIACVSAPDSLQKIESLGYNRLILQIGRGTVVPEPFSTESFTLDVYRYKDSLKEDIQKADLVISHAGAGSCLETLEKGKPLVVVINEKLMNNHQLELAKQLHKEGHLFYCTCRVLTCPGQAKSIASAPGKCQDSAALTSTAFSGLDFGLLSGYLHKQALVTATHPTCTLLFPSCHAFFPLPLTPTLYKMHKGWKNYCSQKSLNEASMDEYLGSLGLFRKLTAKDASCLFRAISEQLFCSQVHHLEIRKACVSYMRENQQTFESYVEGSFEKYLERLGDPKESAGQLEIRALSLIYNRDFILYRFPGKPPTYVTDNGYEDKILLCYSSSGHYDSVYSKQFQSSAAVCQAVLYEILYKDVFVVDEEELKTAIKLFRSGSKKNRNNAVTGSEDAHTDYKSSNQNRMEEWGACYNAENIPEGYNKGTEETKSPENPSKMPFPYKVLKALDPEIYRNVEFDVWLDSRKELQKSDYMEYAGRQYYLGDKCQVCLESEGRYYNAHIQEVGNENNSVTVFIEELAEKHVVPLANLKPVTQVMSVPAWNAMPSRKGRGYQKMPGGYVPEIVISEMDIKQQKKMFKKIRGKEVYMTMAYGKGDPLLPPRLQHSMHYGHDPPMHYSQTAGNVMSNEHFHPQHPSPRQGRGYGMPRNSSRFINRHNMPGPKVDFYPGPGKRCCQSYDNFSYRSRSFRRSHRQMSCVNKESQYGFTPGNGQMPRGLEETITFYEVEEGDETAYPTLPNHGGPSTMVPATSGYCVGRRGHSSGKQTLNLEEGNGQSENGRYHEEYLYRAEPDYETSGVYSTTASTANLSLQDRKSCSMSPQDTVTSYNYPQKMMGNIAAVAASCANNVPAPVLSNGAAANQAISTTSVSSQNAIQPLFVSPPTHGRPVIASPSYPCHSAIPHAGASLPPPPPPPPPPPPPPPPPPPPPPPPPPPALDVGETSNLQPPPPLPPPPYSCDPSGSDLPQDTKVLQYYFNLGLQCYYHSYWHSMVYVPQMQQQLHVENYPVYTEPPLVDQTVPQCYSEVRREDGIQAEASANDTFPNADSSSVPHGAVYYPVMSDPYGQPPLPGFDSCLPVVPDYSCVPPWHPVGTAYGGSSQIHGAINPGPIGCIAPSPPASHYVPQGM
Method in brief: (§1)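 Fragment (200 µM) or vehicle was incubated for 3 h with triplicate HEK293T lysate samples of 495 µg, which were then treated with Biotin-Ahx-Ub-VS at 0.5 µM final for 1 h. Labelled DUBs were enriched on NeutrAvidin, digested with LysC and trypsin, and analysed by diaPASEF LC-MS/MS. Values are average log2 fragment/vehicle ratios from an unpaired t-test on global-median-normalised Spectronaut label-free quantities, using proteins with ≥2 unique peptides.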

ATXN3 = ATXN3 (UniProt P54252)
Chain of ATXN3 (P54252 whole entry): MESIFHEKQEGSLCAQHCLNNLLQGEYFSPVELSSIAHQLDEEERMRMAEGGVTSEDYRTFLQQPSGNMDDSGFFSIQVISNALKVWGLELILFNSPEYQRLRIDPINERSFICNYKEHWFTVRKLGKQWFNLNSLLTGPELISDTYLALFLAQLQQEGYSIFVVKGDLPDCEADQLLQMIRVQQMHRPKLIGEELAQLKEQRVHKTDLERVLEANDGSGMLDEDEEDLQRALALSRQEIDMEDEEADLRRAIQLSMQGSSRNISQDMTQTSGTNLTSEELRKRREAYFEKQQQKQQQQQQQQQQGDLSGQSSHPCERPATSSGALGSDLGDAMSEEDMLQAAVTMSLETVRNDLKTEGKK
Method in brief: as §1

BAP1 = target: T2, BAP1 (UniProt Q92560)
T2 sequence (whole entry): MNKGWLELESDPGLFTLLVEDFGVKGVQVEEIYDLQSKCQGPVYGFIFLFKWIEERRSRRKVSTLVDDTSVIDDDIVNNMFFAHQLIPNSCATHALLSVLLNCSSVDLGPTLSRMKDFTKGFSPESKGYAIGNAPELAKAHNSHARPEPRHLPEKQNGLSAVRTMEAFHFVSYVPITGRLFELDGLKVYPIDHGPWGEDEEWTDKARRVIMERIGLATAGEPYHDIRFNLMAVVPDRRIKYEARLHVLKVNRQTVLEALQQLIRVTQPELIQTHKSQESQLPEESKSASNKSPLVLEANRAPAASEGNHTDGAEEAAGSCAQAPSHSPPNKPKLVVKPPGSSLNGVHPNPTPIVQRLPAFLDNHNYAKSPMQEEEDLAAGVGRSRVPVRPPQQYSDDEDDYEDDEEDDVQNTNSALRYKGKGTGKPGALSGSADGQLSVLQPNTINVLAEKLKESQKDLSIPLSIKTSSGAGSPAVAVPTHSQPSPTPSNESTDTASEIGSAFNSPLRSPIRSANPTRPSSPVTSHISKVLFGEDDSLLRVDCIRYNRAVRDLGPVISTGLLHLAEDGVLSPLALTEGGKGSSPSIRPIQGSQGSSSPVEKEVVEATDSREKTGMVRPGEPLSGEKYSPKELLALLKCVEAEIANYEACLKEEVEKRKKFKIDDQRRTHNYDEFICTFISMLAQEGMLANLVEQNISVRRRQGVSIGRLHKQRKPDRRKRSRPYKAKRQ
Method in brief: as §1

EIF3F = EIF3F (UniProt O00303)
Chain of EIF3F (O00303 whole entry): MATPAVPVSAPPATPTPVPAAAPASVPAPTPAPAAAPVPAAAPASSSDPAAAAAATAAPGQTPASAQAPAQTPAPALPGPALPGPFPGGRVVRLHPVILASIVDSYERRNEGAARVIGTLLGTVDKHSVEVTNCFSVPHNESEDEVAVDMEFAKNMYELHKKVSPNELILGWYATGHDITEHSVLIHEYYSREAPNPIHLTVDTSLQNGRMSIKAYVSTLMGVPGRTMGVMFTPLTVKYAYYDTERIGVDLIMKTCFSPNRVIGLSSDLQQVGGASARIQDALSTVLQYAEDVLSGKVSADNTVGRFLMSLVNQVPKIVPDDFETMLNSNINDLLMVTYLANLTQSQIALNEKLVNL
Method in brief: as §1

EIF3H = EIF3H (UniProt O15372)
Chain of EIF3H (O15372 whole entry): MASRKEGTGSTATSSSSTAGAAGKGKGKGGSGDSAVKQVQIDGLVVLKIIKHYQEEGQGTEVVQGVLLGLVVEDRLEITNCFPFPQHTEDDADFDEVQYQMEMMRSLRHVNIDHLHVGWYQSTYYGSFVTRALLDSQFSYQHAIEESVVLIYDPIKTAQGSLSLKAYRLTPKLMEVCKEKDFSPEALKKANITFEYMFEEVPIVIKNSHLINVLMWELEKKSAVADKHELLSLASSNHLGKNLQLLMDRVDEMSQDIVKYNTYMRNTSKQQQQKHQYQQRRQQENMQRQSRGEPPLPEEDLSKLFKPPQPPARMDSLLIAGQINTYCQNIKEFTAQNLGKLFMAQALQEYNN
Method in brief: as §1

FAM105A = target: T3, FAM105A (UniProt Q9NUU6)
T3 sequence (whole entry): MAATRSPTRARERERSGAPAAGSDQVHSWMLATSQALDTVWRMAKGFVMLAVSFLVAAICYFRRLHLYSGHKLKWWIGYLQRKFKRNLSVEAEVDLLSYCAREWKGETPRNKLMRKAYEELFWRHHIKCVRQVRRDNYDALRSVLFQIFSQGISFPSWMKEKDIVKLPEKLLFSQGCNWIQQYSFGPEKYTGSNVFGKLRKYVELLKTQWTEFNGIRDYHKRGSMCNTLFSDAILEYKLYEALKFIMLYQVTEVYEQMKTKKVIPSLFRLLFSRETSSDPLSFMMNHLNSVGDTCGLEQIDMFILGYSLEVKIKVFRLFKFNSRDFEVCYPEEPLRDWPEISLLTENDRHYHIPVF
Method in brief: as §1

OTUB1 = OTUB1 (UniProt Q96FW1)
Chain of OTUB1 (Q96FW1 whole entry): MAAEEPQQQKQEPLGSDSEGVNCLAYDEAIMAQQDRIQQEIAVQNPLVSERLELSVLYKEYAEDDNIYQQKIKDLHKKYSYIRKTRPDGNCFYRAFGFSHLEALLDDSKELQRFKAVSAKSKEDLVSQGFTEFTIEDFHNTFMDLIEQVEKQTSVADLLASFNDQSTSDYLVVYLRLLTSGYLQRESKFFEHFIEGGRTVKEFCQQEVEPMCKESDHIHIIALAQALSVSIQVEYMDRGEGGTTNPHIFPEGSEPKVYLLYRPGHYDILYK
Method in brief: as §1

OTUD4 = target: T4, OTUD4 (UniProt Q01804)
T4 sequence (whole entry): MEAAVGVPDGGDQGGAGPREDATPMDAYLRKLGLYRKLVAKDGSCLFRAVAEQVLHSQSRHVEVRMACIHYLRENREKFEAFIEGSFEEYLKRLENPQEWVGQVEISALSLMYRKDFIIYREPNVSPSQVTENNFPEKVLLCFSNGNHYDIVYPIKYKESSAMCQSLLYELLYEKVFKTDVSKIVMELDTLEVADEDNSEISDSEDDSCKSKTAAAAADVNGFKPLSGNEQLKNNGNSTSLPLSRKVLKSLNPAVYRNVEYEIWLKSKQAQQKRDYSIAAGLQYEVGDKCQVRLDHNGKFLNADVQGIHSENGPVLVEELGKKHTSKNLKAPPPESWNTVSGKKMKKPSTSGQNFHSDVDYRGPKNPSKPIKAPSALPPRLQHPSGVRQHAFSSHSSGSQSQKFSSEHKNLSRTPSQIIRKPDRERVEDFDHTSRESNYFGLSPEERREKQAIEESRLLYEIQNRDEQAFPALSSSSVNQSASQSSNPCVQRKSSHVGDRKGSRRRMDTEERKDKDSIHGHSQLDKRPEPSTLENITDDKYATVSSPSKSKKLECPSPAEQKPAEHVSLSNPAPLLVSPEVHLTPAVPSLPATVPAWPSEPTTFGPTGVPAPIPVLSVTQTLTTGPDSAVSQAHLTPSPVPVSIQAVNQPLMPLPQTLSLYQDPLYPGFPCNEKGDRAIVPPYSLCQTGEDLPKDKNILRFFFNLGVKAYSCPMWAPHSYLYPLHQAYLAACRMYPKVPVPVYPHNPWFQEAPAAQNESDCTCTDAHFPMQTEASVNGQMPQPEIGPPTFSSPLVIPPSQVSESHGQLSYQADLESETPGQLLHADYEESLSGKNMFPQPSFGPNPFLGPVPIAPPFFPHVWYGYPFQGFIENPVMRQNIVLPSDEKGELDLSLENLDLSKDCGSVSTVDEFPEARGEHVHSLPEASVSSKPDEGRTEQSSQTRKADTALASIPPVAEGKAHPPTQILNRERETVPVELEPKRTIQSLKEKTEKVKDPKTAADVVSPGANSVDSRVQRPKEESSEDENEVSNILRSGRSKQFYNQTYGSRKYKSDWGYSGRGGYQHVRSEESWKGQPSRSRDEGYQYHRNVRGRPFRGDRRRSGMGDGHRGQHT
Method in brief: as §1

OTUD5 = target: T5, OTUD5 (UniProt Q96G74)
T5 sequence (whole entry): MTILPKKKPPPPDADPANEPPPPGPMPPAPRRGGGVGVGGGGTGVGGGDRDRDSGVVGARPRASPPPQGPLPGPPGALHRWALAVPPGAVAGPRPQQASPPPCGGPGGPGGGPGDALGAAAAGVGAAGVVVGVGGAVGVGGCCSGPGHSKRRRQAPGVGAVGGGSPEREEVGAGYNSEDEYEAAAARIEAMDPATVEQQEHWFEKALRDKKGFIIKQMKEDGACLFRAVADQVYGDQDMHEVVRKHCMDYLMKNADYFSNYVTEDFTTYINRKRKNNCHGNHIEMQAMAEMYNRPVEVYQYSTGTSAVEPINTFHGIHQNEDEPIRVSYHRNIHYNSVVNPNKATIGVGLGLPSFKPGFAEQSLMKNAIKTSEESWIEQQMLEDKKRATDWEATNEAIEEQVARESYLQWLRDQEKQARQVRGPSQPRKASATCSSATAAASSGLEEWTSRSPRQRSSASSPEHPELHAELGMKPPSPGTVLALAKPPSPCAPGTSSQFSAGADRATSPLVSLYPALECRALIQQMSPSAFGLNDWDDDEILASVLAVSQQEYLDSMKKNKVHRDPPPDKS
Method in brief: as §1

Measured: log2 ratio of Biotin-Ahx-Ub-VS probe labelling

O=C(CCl)N1CCOCCC1c1ccccc1 (centres undefined)
inactive: ALG13 -0.00764 | ATXN3 0.117 | BAP1 -0.446 | EIF3F -0.267 | EIF3H 0.204 | FAM105A 0.0466 | OTUB1 -0.0821 | OTUD4 -0.0459 | OTUD5 0.0776
